Data: PubChem BioAssay (NCATS)
Inconclusive results are not listed. Unmarked numbers belong to inactive results. Calls of active or inactive are those of the source. Calls come from the whole dose curve; as a rule, active = well fitted curve in the direction sought with a large enough effect; inconclusive = small, poorly fitted or top-dose-only effect, or another doubt; inactive = no such curve, though single readings can be large; an effect the other way counts as inactive or inconclusive.

Assay: qHTS assay to identify small molecule inhibitors of chordoma cells - UCH-1 (AID 1259355); note: nearly all actives have a fitted effect of over 55% in size
Settings: UCH-1 chordoma viability, CellTiter-Glo, 48 h, combination, with auranofin plus four topoisomerase inhibitors; series mostly up to 46.1 µM; activity, negative = inhibition: at the top concentration
In short: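 Screening used approved and investigational drugs in 15-point titration against 800 seeded cells per well. A fixed combination of auranofin with camptothecin, doxorubicin, rubitecan and topotecan followed compound addition, and growth was scored by CellTiter-Glo after 48hr.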
% is set by controls: 0 for no effect and ±100 for the full control effect; potency is the fitted concentration of half-maximal effect.

| SMILES | activity, negative = inhibition | Potency |
| --- | --- | --- |
| CCOCCn1c(N2CCCN(C)CC2)nc2ccccc21 | -2.66% | – |
| O=C(c1ccc(F)cc1)C1CCN(CCn2c(=S)[nH]c3ccccc3c2=O)CC1 | -23.9% | – |
| Cc1cccc(C)c1NC(=O)CN1CCCCCC1 | -9.66% | – |
| CC(C)(Cc1c[nH]c2ccccc12)NCC(O)COc1ccccc1C#N (centres undefined) | -21.5% | – |
| Cc1cc(-c2ccccc2)nnc1NCCN1CCOCC1 | 1.79% | – |
| CCCCNc1ccc(C(=O)OCCOCCOCCOCCOCCOCCOCCOCCOCCOC)cc1 | -3.51% [at 20.6 µM] | – |
| CCCCCCCCCCC[C@@H](C[C@@H]1OC(=O)[C@H]1CCCCCC)OC(=O)[C@H](CC(C)C)NC=O | 15.2% | – |
| FC(F)(F)C(F)(F)C(F)(F)C(F)(F)C(F)(F)C(F)(F)C(F)(F)C(F)(F)Br | -25.7% | – |
| CCCCCN=C(N)N/N=C/c1c[nH]c2ccc(OC)cc12 | -9.37% | – |
| CC(=O)Nc1ccc(S(=O)(=O)Nc2ccc([N+](=O)[O-])cc2)cc1 | -35.1% | – |
| CCCCCCCCCCCCCCCC(=O)O | -15.9% | – |
| O=S(=O)(O)c1ccc(O)cc1 | -18.3% | – |
| CO[C@]12C[C@@H](COC(=O)c3cncc(Br)c3)CN(C)[C@@H]1Cc1cn(C)c3cccc2c13 | -5.17% | – |
| CCN(CC)CCNC(=O)c1cc(Br)c(N)cc1OC | 14.9% | – |
| Oc1c(Cl)cc(Cl)c(Cl)c1Cc1c(O)c(Cl)cc(Cl)c1Cl | – | 25.1 µM (active) |
| C[C@H]1O[C@@H](O[C@H]2CC[C@@]3(C)[C@H](CC[C@@H]4[C@@H]3C[C@@H](O)[C@]3(C)[C@@H](C5=CC(=O)OC5)CC[C@]43O)C2)C[C@H](O)[C@@H]1O[C@H]1C[C@H](O)[C@H](O[C@H]2C[C@H](O)[C@H](O[C@@H]3O[C@H](CO)[C@@H](O)[C@H](O)[C@H]3O)[C@@H](C)O2)[C@@H](C)O1 | – | 0.708 µM (active) |
| NC(N)=NCc1cccc(I)c1 | -5.91% | – |
| CCN(CC)CCOc1ccc2c(c1)C(=O)c1cc(OCCN(CC)CC)ccc1-2 | 0.196% | – |
| NC(N)=NN=C(/C=C/c1ccc([N+](=O)[O-])o1)/C=C/c1ccc([N+](=O)[O-])o1 | – | 10 µM (active) |

| SMILES | activity, negative = inhibition | Potency |
| --- | --- | --- |
| C/C=C/c1ccc(O)c(OC)c1 | 10.4% | – |
| CC(C)NCC(O)c1ccc2ccccc2c1 (centres undefined) | -20.7% | – |
| C=C[C@@]1(C)CC(=O)[C@]2(O)[C@@]3(C)[C@@H](O)CCC(C)(C)[C@@H]3[C@H](O)[C@H](OC(C)=O)[C@@]2(C)O1 | -16.6% | – |
| CCN1CCN(C(=O)N[C@@H](C(=O)N[C@@H]2C(=O)N3C(C(=O)O)=C(CSc4nnnn4C)CS[C@H]23)c2ccc(O)cc2)C(=O)C1=O | -6.35% | – |
| C[C@]12CCC(=O)C=C1C=C[C@@H]1[C@@H]2CC[C@@]2(C)[C@H]1CC[C@@]21CCC(=O)O1 | -10.6% | – |
| CCc1nn(CCCN2CCN(c3cccc(Cl)c3)CC2)c(=O)n1CCOc1ccccc1 | -21.3% | – |
| CC(=O)O[C@]1(C(C)=O)CC[C@H]2[C@@H]3C=C(Cl)C4=CC(=O)CC[C@]4(C)[C@H]3CC[C@@]21C | -25.8% | – |
| CC(=C(CCOC(=O)C(C)C)SSC(CCOC(=O)C(C)C)=C(C)N(C=O)Cc1cnc(C)nc1N)N(C=O)Cc1cnc(C)nc1N | -13.3% | – |
| CCCCN1C[C@H](O)[C@@H](O)[C@H](O)[C@H]1CO | -9.48% | – |
| C#C[C@]1(OC(C)=O)CC[C@H]2[C@@H]3CCC4=C/C(=N/O)CC[C@@H]4[C@H]3CC[C@@]21CC | -11% | – |
| COc1ccc(S(=O)(=O)N2c3ccc(Cl)cc3[C@@](O)(c3ccccc3Cl)[C@H]2C(=O)N2CCC[C@@H]2C(N)=O)cc1OC | -29.1% | – |
| O=C(CN1CCN(Cc2ccc3c(c2)OCO3)CC1)N1c2ccccc2Sc2ccccc21 | -19.3% | – |
| CC[N+](C)(CC)CCOC(=O)C(O)(c1ccccc1)C1CCCCC1 (centres undefined) | -1.56% | – |
| CC(C)(C)NC[C@H](O)COc1nsnc1N1CCOCC1 | 13.6% | – |
| CN1CCc2cccc3c2[C@H]1Cc1ccc(O)c(O)c1-3 | -2.72% | – |
| CN1CCN(C2=Nc3ccccc3Sc3ccc(Cl)cc32)CC1 | -6.72% | – |
| Cl/C(=C\n1cncn1)c1ccc(Cl)cc1Cl | -13.4% | – |
| CCOC(=O)[C@H](CCc1ccccc1)N[C@@H](C)C(=O)N1[C@H](C(=O)O)C[C@H]2CCCC[C@@H]21 | -25.1% | – |

Assay: qHTS assay to identify small molecule inhibitors of chordoma cells - UCH-2 (AID 1259356)
Settings: UCH-2 chordoma viability, CellTiter-Glo ATP luminescence, 48 h; series mostly up to 46.1 µM; activity change, negative = inhibition: at the top concentration

| SMILES | activity change, negative = inhibition | Potency |
| --- | --- | --- |
| CCOCCn1c(N2CCCN(C)CC2)nc2ccccc21 | 10.7% | – |
| O=C(c1ccc(F)cc1)C1CCN(CCn2c(=S)[nH]c3ccccc3c2=O)CC1 | -0.0313% | – |
| Cc1cccc(C)c1NC(=O)CN1CCCCCC1 | 0.656% | – |
| CC(C)(Cc1c[nH]c2ccccc12)NCC(O)COc1ccccc1C#N (centres undefined) | -10.3% | – |
| Cc1cc(-c2ccccc2)nnc1NCCN1CCOCC1 | 2.32% | – |
| CCCCNc1ccc(C(=O)OCCOCCOCCOCCOCCOCCOCCOCCOCCOC)cc1 | 0.377% [at 20.6 µM] | – |
| CCCCCCCCCCC[C@@H](C[C@@H]1OC(=O)[C@H]1CCCCCC)OC(=O)[C@H](CC(C)C)NC=O | 3.91% | – |
| FC(F)(F)C(F)(F)C(F)(F)C(F)(F)C(F)(F)C(F)(F)C(F)(F)C(F)(F)Br | 13.1% | – |
| CCCCCN=C(N)N/N=C/c1c[nH]c2ccc(OC)cc12 | 10.1% | – |
| CC(=O)Nc1ccc(S(=O)(=O)Nc2ccc([N+](=O)[O-])cc2)cc1 | 23.1% | – |
| CCCCCCCCCCCCCCCC(=O)O | -0.561% | – |
| O=S(=O)(O)c1ccc(O)cc1 | 13% | – |
| CO[C@]12C[C@@H](COC(=O)c3cncc(Br)c3)CN(C)[C@@H]1Cc1cn(C)c3cccc2c13 | 12.7% | – |
| CCN(CC)CCNC(=O)c1cc(Br)c(N)cc1OC | 2.71% | – |
| Oc1c(Cl)cc(Cl)c(Cl)c1Cc1c(O)c(Cl)cc(Cl)c1Cl | -16% | – |
| C[C@H]1O[C@@H](O[C@H]2CC[C@@]3(C)[C@H](CC[C@@H]4[C@@H]3C[C@@H](O)[C@]3(C)[C@@H](C5=CC(=O)OC5)CC[C@]43O)C2)C[C@H](O)[C@@H]1O[C@H]1C[C@H](O)[C@H](O[C@H]2C[C@H](O)[C@H](O[C@@H]3O[C@H](CO)[C@@H](O)[C@H](O)[C@H]3O)[C@@H](C)O2)[C@@H](C)O1 | – | 0.58 µM (active) |
| NC(N)=NCc1cccc(I)c1 | 3.94% | – |
| CCN(CC)CCOc1ccc2c(c1)C(=O)c1cc(OCCN(CC)CC)ccc1-2 | -7.39% | – |
| NC(N)=NN=C(/C=C/c1ccc([N+](=O)[O-])o1)/C=C/c1ccc([N+](=O)[O-])o1 | – | 16.4 µM (active) |

| SMILES | activity change, negative = inhibition | Potency |
| --- | --- | --- |
| C/C=C/c1ccc(O)c(OC)c1 | 2.43% | – |
| CC(C)NCC(O)c1ccc2ccccc2c1 (centres undefined) | 2.19% | – |
| C=C[C@@]1(C)CC(=O)[C@]2(O)[C@@]3(C)[C@@H](O)CCC(C)(C)[C@@H]3[C@H](O)[C@H](OC(C)=O)[C@@]2(C)O1 | -4.99% | – |
| CCN1CCN(C(=O)N[C@@H](C(=O)N[C@@H]2C(=O)N3C(C(=O)O)=C(CSc4nnnn4C)CS[C@H]23)c2ccc(O)cc2)C(=O)C1=O | 6.36% | – |
| C[C@]12CCC(=O)C=C1C=C[C@@H]1[C@@H]2CC[C@@]2(C)[C@H]1CC[C@@]21CCC(=O)O1 | 6.1% | – |
| CCc1nn(CCCN2CCN(c3cccc(Cl)c3)CC2)c(=O)n1CCOc1ccccc1 | 2.85% | – |
| CC(=O)O[C@]1(C(C)=O)CC[C@H]2[C@@H]3C=C(Cl)C4=CC(=O)CC[C@]4(C)[C@H]3CC[C@@]21C | 10.8% | – |
| CC(=C(CCOC(=O)C(C)C)SSC(CCOC(=O)C(C)C)=C(C)N(C=O)Cc1cnc(C)nc1N)N(C=O)Cc1cnc(C)nc1N | 6.28% | – |
| CCCCN1C[C@H](O)[C@@H](O)[C@H](O)[C@H]1CO | -3.56% | – |
| C#C[C@]1(OC(C)=O)CC[C@H]2[C@@H]3CCC4=C/C(=N/O)CC[C@@H]4[C@H]3CC[C@@]21CC | 18.9% | – |
| COc1ccc(S(=O)(=O)N2c3ccc(Cl)cc3[C@@](O)(c3ccccc3Cl)[C@H]2C(=O)N2CCC[C@@H]2C(N)=O)cc1OC | -0.334% | – |
| O=C(CN1CCN(Cc2ccc3c(c2)OCO3)CC1)N1c2ccccc2Sc2ccccc21 | 4.32% | – |
| CC[N+](C)(CC)CCOC(=O)C(O)(c1ccccc1)C1CCCCC1 (centres undefined) | -1.39% | – |
| CC(C)(C)NC[C@H](O)COc1nsnc1N1CCOCC1 | 6.28% | – |
| CN1CCc2cccc3c2[C@H]1Cc1ccc(O)c(O)c1-3 | 7.83% | – |
| CN1CCN(C2=Nc3ccccc3Sc3ccc(Cl)cc32)CC1 | 0.796% | – |
| Cl/C(=C\n1cncn1)c1ccc(Cl)cc1Cl | -3.68% | – |
| CCOC(=O)[C@H](CCc1ccccc1)N[C@@H](C)C(=O)N1[C@H](C(=O)O)C[C@H]2CCCC[C@@H]21 | 0.0879% | – |
